# Whole data set: some 33,000 sequences, median “E-score (-0.5 to 0.5)” near -0.043, cut for the highest 2% near 0.37. The sample as a whole holds a higher share of the highest values than the screen did.
# Molecular target: T1, Upc2 (UniProt Q12151)
# T1 sequence: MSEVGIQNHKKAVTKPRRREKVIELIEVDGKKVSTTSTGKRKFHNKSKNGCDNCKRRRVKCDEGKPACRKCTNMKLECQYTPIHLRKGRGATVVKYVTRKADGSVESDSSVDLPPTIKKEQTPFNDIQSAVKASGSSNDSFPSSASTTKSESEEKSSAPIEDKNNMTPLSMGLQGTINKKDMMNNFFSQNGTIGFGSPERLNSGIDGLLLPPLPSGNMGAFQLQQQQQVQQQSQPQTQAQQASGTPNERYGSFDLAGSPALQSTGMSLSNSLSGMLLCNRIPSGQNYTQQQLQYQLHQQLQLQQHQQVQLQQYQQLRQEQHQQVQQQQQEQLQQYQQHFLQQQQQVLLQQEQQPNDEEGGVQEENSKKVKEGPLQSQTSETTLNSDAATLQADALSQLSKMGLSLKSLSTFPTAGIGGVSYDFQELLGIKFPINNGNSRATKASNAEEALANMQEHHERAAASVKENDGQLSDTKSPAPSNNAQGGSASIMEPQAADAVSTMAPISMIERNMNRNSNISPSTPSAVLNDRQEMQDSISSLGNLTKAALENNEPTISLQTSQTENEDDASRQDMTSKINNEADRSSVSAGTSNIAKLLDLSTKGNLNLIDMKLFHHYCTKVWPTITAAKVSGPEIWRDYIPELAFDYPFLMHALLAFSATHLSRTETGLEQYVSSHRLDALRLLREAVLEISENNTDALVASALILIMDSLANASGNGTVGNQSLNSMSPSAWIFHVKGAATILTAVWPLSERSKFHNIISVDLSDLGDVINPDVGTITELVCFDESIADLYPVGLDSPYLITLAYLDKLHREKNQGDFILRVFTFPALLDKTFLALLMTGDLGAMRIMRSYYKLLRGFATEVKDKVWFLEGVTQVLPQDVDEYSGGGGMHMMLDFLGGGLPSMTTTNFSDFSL
# Assay: PBM E-score (8-mer binding enrichment) (E-score (-0.5 to 0.5)); higher = stronger / more preferred TF binding
# Settings: protein concentration: 200 nM; construct: GST-full length
# Method: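 Universal 'all 10-mer' protein binding microarrays (Agilent AMADID 015681) probed with GST-tagged S. cerevisiae TFs (full-length or DBD) made by in vitro transcription/translation (PURExpress), about 100-200 nM. Bound TF was detected with fluorescent anti-GST. Each ungapped 8-mer (which stands for itself and its reverse complement) is scored by the PBM enrichment score (E-score), a modified Wilcoxon-Mann-Whitney statistic from -0.5 to +0.5, computed with the Universal PBM Analysis Suite. Scale: above 0.35 generally sequence-specific binding.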
row,Sequence,PBM E-score
1,CTGTCGTA,0.447
2,ATAGTACA,0.149
3,CGTCGTAC,0.474
4,GAGTACGA,0.375
5,GTTTCGAA,0.0998
6,TCAGACAA,-0.17
7,GTCGTACA,0.483
8,AATTCGTG,-0.0513
9,CACACACC,0.0034
10,GAGTAGGC,-0.18
11,ACTATACG,0.478
12,CACCGTAA,0.32
13,GCATACAA,-0.0164
14,AGGGGCCA,-0.215
15,GAGAACGA,0.36
16,CTTACGCC,0.0225
17,ATCGTACC,0.455
18,CAGTCGTC,-0.106
19,TACGATGA,0.433
20,AGTTTACC,0.0436
21,ATCTTCCG,0.168
22,GGAAGTAA,-0.0533

row,Sequence,PBM E-score
1,GCGAGGTA,0.244
2,CGCCTTAC,0.155
3,CGTAAAAC,0.389
4,CCGTACGA,0.443
5,ACGAGCCC,0.358
6,AAAGGGCC,-0.285
7,CCCGTTCC,0.327
8,CACGAACA,0.0853
9,CGAACGCG,0.185
10,CCTCTCAG,-0.352
11,AGTACCAA,-0.0772
12,AGATAAGA,0.0794
13,CGGTATAG,0.225
14,CGGGAACG,0.404
15,GAACGACC,0.429
16,CTTTCGTC,-0.043
17,GAGTCGGA,-0.0556
18,AAAACGTA,0.123
19,TCGAGAGA,0.0401
20,GATACGCA,0.276
21,ATGGTACC,-0.257
22,ACTCGTAT,0.483

row,Sequence,PBM E-score
1,AAACGAGC,0.489
2,AGAGGACG,-0.0919
3,AATCGAGT,0.0695
4,GGCACAAC,-0.279
5,ACCGATAT,0.0732
6,ACGACAGC,0.336
7,GGCAATCA,-0.196
8,CGACTGAA,0.184
9,AGGGAACG,0.39
10,ATGTCGTG,-0.0693
11,ATTGGAAC,-0.0244
12,CACATACG,0.401
13,CGTACAGC,0.446
14,AAACGACG,0.476
15,AATCACCG,0.00219
16,AAGTACGC,0.115
17,TAATTACA,-0.0323
18,CGGTTTAG,0.161
19,AACGAAAC,0.37
20,CTGGTCAA,-0.17
21,CCGTTTAA,0.466
22,GGCCGTAA,0.255

row,Sequence,PBM E-score
1,CCGAGCTC,0.197
2,TAGTAAAA,0.0664
3,CCATCGAC,-0.247
4,GGTATACC,0.214
5,CGTTAACC,0.348
6,CGAACGTC,0.135
7,GAACGAGA,0.457
8,CAGTACGC,0.037
9,GAAAACTC,-0.114
10,CGGTACAA,0.222
11,AGTCCTGA,-0.291
12,AAACTGAC,-0.0907
13,GGAACGCC,0.013
14,ATTATACA,0.0589
15,CTGTACAA,0.0214
16,CAACGAGA,0.314
17,ACAATCCA,-0.0823
18,ACGCAGTG,0.0743
19,TTGCCCAA,-0.0249
20,CTGAGCTA,-0.0866
21,GCACGACA,0.0592

# — the supplement of paper PMC3334620
